# From PubChem BioAssay (EPA / NIEHS)
# “And” between values parts separate entries of the source, which are not always exact repeats. Equal entries are not always repeated. Results filed as inconclusive are left out. The source holds several records for some structures; these can differ, active in one and inactive in another. The source made the active and inactive calls. Rule for the calls: active = hit-call score of the fitted dose curve at least 0.9, where 1 is the maximum; inconclusive = response in the unintended direction; inactive = score below 0.9.
# Tests used:
# [1] = biological target: Estrogen receptor (Homo sapiens) + Estrogen receptor beta (Homo sapiens) (UniProt P03372+Q92731); assay: OT_ER_ERaERb_1440: Odyssey Thera (OT) 24-hour HEK293T Protein-Complementation Assay for Estrogen Receptor-alpha/-beta Homodimer (AID 2283356);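 note: heteromer of ER alpha and ER beta binding domains; hits raise reporter fluorescence and both agonists and antagonists give an increase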
# Summary of the method: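 HEK293T stably expressing a PCA of ER alpha LBD (aa 310-547) and ER beta LBD (aa 263-489). After 24 h compound exposure, mean fluorescence intensity in nucleus (agonists) or nucleus and cytoplasm (antagonists) measured by laser scanning cytometry versus vehicle.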
# [2] = biological target: Estrogen receptor beta (Homo sapiens) (UniProt Q92731); assay: OT_ER_ERbERb_0480: Odyssey Thera (OT) 8-hour HEK293T Protein-Complementation Assay for Estrogen Receptor-beta/-beta Homodimer (AID 2283357);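 note: active means signal gain over DMSO baseline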
# Summary of the method: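 Readout: increase in mean fluorescence intensity (nucleus for agonists; nucleus plus cytoplasm for antagonists) relative to DMSO, from a reporter-fragment complementation of human ER-beta LBD homodimer in HEK293T cells dosed 8 hours.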
# [3] = biological target: Glucocorticoid receptor (Homo sapiens) (UniProt P04150); assay: NVS_NR_hGR: NovaScreen (NVS) Nuclear Receptor Binding Assay for human Glucocorticoid Receptor (GR) (AID 2283363);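 for AC50: activity is loss of specific radioligand binding signal relative to DMSO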
# Summary of the method: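 Cell-free radioligand binding with extracted receptor protein, read by filter-based scintillation counting 16 hours after dosing. Loss of specific signal versus DMSO baseline was scored. Primary screen ran in duplicate at 25 uM; actives were followed up in concentration series.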
# [4] = biological target: human Dopamine Transporter (DAT), SLC6A3 (gene 6531) (UniProt Q01959); assay: NVS_TR_hDAT: NovaScreen (NVS) Transporter Assay for human Dopamine Transporter (DAT) (AID 2283374);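 note: activity means loss of bound radioligand signal relative to DMSO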
# Summary of the method: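 Cell-free radioligand binding to extracted human DAT protein, read 1 h after dosing by filter-based scintillation counting. Loss of specific binding scored against DMSO baseline; primary screen in duplicate at 25 uM, actives then run in concentration series.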
# [5] = biological target: human Peroxisome Proliferator-activated Receptor alpha (PPARa), PPARA (gene 5465) (UniProt Q07869); assay: NVS_NR_hPPARa: NovaScreen (NVS) Nuclear Receptor Binding Assay for human Peroxisome Proliferator-activated Receptor alpha (PPARa) (AID 2283359);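 note: activity means loss of TR-FRET signal versus DMSO baseline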
# Summary of the method: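 Cell-free binding assay with extracted human protein, read by TR-FRET 1 h after chemical dosing. Loss of signal relative to DMSO baseline indicates binding. Primary screen used duplicate single concentration (25 uM); actives followed up in concentration series.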
# [6] = biological target: Peroxisome proliferator-activated receptor gamma (Homo sapiens) (UniProt P37231); assay: NVS_NR_hPPARg: NovaScreen (NVS) Nuclear Receptor Binding Assay for human Peroxisome Proliferator-activated Receptor gamma (PPARg) (AID 2283370)
# Summary of the method: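 Cell-free fluorescence polarization binding to human PPARg protein, read 2 h after dosing. Primary screen in duplicate at 25 uM, actives followed in concentration series; loss of signal relative to DMSO scored.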
# [7] = biological target: rat Androgen Receptor (AR), Ar (gene 24208) (UniProt P15207); assay: NVS_NR_rAR: NovaScreen (NVS) Nuclear Receptor Binding Assay for rat Androgen Receptor (AR) (AID 2283366)
# Summary of the method: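 Cell-free radioligand binding on extracts of prostate from testosterone-pretreated rats, read by filter-based scintillation counting 18 h after dosing. Loss of bound signal fitted positively versus DMSO; primary screen in duplicate at 25 uM, actives followed up in concentration series.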
# [8] = biological target: Nuclear receptor subfamily 1 group I member 2 (Homo sapiens) (UniProt O75469); assay: NVS_NR_hPXR: NovaScreen (NVS) Nuclear Receptor Binding Assay for human Pregnane X Receptor (PXR) (AID 2283365);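 note: a drop in FRET signal versus DMSO baseline means the compound binds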
# Summary of the method: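 Cell-free TR-FRET binding assay with extracted human PXR protein, read 2 h after dosing. Primary screen run in duplicate at 25 uM, actives followed in concentration series; loss of signal fitted against DMSO baseline.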
# [9] = biological target: human Thyroid Receptor Alpha (TRa), THRA (gene 7067) (UniProt P10827); assay: NVS_NR_hTRa_Antagonist: NovaScreen (NVS) Nuclear Receptor Binding Assay for human Thyroid Receptor Alpha Antagonism (TRa) (AID 2283362);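 note: activity is loss of signal relative to DMSO baseline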
# Summary of the method: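 Cell-free AlphaLISA chemiluminescent binding read 1 h after dosing, antagonist mode; signal loss versus DMSO baseline. Primary screen in duplicate at 25 uM, then concentration series for actives.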
# [10] = biological target: PGR (gene 5241) (UniProt P06401); assay: NVS_NR_hPR: NovaScreen (NVS) Nuclear Receptor Binding Assay for human Progestron Receptor (PR) (AID 2283360);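 note: active means loss of bound radioligand signal versus DMSO baseline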
# Summary of the method: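 T47D-derived receptor preparation, cell-free, with tritiated or iodinated radioligand displacement measured by scintillation 18 h post-dosing. Single 25 uM duplicate screen, then concentration series; signal loss relative to DMSO.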
# [11] = biological target: guinea pig Sigma Receptor, Non-selective Binding, SIGMAR1 (gene 100135589) (UniProt Q60492); assay: NVS_OR_gSIGMA_NonSelective: NovaScreen (NVS) Nuclear Receptor Binding Assay for guinea pig Sigma Receptor, Non-selective Binding (AID 2283367)
# Summary of the method: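 Guinea pig brain membranes, cell-free radioligand binding; read 1 h after dosing by filter-based scintillation counting. Loss of signal vs DMSO baseline taken as displacement. Primary screen single concentration 25 uM in duplicate; actives retested in concentration series.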
# [12] = test system: guinea pig Dopamine Transporter (DAT), gene 100714898; assay: NVS_TR_gDAT: NovaScreen (NVS) Transporter Assay for guinea pig Dopamine Transporter (DAT) (AID 2283369);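 note: active compounds lower bound radioligand signal relative to DMSO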
# Summary of the method: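 Guinea pig striatal membranes, cell-free radioligand binding with filter-based scintillation counting, read 2 h after dosing. Loss of signal versus DMSO baseline; single-concentration primary (25 uM) then concentration-response up to 50 uM.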
# [13] = test system: rat Norepinephrine Transporter (NET), gene 83511; assay: NVS_TR_rNET: NovaScreen (NVS) Transporter Assay for rat Norepinephrine Transporter (NET) (AID 2283373)
# Summary of the method: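 Rat forebrain membranes; radioligand binding measured by filter-based scintillation counting 1 hour after dosing. Loss of specific binding versus DMSO baseline scored; primary screen in duplicate at 25 uM, actives followed up in concentration series.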
# [14] = biological target: rat Serotonin Transporter (SERT), Slc6a4 (gene 25553) (UniProt P31652); assay: NVS_TR_rSERT: NovaScreen (NVS) Transporter Assay for rat Serotonin Transporter (SERT) (AID 2283375)
# Summary of the method: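 Rat forebrain membranes; radioligand displacement at SERT read by filter-based scintillation counting, 1 h after dosing. Screened in duplicate at 25 uM, actives then run in concentration series; loss of signal versus DMSO baseline.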
# [15] = biological target: Retinoic acid receptor alpha (Homo sapiens) (UniProt P10276); assay: NVS_NR_hRAR_Antagonist: NovaScreen (NVS) Nuclear Receptor Binding Assay for human Retinoic Acid Alpha Receptor Antagonism (RAR) (AID 2283358)
# Summary of the method: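 Cell-free TR-FRET binding assay on extracted receptor protein, run in antagonist mode; signal read 2 hours after chemical dosing. Loss of signal was fitted relative to DMSO baseline. Screened at 25 uM in duplicate, actives followed up in concentration series.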
# [16] = biological target: human Adenosine Transporter (Adot), SLC29A1 (gene 2030) (UniProt Q99808); assay: NVS_TR_hAdoT: NovaScreen (NVS) Transporter Assay for human Adenosine Transporter (Adot) (AID 2283368)
# Summary of the method: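 U937-derived membranes, cell-free radioligand binding, filter scintillation 1 h after dosing. 25 uM duplicate screen; hits (e.g. 30% inhibition) run in concentration-response up to 50 uM; loss of signal versus DMSO.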
# [17] = biological target: human Serotonin Transporter (SERT), SLC6A4 (gene 6532) (UniProt P31645); assay: NVS_TR_hSERT: NovaScreen (NVS) Transporter Assay for human Serotonin Transporter (SERT) (AID 2283372)
# Summary of the method: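 Radioligand binding to native SERT in human platelet membranes, read by filter-based scintillation counting 1 h after dosing. Primary screen in duplicate at 25 uM; actives followed up in concentration series; loss of signal versus DMSO baseline.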
# [18] = biological target: Retinoic acid receptor alpha (Homo sapiens) (UniProt P10276); assay: NVS_NR_hRARa_Agonist: NovaScreen (NVS) Nuclear Receptor Binding Assay for human Retinoic Acid Alpha Receptor Agonism (RAR) (AID 2283361)
# Summary of the method: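 Cell-free TR-FRET binding read-out with extracted human RARα protein, read 2 h after compound addition. Gain of signal scored against DMSO baseline. Primary screen at a single 25 uM in duplicate; actives then retested in concentration series.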
# Estrogen receptor beta (Homo sapiens), sequence (Q92731 whole entry, looked up, the tested form may be a part): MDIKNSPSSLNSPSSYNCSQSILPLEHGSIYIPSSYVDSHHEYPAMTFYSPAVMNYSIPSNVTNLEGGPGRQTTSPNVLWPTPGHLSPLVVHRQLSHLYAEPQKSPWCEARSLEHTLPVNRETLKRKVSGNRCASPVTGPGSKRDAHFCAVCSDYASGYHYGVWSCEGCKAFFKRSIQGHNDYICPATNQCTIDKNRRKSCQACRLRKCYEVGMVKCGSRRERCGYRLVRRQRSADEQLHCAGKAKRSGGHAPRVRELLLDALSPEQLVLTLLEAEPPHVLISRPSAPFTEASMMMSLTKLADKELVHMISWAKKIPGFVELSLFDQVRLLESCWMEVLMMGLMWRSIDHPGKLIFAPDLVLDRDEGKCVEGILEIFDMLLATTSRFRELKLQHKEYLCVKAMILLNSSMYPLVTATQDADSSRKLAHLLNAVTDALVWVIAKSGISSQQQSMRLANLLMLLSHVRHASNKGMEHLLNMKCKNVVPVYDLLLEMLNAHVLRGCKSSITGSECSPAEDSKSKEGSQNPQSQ
# Estrogen receptor (Homo sapiens) + Estrogen receptor beta (Homo sapiens), sequence (P03372 whole entry, looked up, the tested form may be a part): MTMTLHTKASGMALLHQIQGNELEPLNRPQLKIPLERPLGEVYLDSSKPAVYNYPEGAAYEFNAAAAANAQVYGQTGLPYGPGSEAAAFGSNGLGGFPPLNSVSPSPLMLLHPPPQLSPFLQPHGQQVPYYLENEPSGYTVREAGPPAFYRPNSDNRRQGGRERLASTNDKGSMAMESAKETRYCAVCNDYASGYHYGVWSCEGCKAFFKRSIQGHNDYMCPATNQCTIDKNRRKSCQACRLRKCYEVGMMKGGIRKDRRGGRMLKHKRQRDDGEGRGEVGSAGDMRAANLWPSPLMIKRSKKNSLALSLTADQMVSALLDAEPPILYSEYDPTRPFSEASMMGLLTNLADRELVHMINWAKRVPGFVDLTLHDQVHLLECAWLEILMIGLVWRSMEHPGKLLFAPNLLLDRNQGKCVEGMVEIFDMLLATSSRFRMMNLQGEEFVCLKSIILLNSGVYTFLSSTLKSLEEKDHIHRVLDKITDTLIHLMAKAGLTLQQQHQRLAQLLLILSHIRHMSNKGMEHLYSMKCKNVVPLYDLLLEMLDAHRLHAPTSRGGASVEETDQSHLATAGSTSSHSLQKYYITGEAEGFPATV
# Estrogen receptor (Homo sapiens) + Estrogen receptor beta (Homo sapiens), sequence (Q92731 whole entry, looked up, the tested form may be a part): as the sequence (Q92731 whole entry, looked up, the tested form may be a part) above
# rat Serotonin Transporter (SERT), Slc6a4 (gene 25553), sequence (P31652 whole entry, looked up): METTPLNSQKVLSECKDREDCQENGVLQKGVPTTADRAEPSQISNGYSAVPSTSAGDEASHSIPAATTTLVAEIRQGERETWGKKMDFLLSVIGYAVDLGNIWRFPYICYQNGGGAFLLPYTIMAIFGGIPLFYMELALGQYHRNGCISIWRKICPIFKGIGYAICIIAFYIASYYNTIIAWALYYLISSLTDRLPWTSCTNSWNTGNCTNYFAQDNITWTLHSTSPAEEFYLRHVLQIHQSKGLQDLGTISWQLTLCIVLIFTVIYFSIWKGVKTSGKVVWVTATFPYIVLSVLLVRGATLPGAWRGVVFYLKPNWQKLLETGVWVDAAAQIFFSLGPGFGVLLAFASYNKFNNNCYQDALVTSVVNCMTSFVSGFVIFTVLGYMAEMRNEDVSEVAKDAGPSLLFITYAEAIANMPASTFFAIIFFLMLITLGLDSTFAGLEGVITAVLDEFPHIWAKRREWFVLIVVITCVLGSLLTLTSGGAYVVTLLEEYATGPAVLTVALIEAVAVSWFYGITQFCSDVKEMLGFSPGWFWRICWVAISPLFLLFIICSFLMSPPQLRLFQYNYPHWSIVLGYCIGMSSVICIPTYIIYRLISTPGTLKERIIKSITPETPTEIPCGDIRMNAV
# Peroxisome proliferator-activated receptor gamma (Homo sapiens), sequence (P37231 whole entry, looked up): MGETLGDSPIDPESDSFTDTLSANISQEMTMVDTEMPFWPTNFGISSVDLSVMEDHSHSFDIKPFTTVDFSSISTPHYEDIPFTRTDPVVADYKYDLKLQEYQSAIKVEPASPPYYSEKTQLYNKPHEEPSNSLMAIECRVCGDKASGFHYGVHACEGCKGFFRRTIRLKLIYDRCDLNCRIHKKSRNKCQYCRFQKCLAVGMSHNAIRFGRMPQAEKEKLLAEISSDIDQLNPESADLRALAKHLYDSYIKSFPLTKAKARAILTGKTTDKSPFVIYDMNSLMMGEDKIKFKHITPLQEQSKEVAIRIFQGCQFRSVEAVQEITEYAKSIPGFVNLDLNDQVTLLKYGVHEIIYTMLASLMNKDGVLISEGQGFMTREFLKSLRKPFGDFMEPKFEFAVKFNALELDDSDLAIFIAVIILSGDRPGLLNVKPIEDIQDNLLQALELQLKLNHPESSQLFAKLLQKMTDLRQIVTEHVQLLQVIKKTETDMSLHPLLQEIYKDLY
# Glucocorticoid receptor (Homo sapiens), sequence (P04150 whole entry, looked up): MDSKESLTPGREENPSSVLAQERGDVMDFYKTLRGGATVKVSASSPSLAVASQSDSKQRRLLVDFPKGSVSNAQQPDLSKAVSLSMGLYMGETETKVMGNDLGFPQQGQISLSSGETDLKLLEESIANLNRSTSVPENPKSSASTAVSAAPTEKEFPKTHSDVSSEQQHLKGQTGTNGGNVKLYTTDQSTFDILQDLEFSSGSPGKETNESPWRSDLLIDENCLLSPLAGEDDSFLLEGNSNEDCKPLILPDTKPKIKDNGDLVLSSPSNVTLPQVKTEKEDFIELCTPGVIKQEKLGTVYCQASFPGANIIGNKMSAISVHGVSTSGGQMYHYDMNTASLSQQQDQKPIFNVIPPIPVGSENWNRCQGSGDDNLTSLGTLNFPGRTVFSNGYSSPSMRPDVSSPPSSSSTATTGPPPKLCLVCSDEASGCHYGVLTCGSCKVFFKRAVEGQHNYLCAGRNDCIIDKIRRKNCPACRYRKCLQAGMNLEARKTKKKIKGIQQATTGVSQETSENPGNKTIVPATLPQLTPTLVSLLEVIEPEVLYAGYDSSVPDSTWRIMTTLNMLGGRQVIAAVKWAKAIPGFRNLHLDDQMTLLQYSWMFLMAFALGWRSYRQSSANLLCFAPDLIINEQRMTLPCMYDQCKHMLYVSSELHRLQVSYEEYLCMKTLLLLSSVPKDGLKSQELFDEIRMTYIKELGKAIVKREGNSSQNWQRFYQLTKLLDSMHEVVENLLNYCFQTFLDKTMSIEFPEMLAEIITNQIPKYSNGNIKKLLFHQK
# guinea pig Sigma Receptor, Non-selective Binding, SIGMAR1 (gene 100135589), sequence (Q60492 whole entry, looked up): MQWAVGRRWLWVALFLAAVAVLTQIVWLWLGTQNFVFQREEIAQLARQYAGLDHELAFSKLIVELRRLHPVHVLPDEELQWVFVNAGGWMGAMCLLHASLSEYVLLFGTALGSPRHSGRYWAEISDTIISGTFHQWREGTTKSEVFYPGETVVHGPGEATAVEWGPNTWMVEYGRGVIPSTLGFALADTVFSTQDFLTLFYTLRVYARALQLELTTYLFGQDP
# human Dopamine Transporter (DAT), SLC6A3 (gene 6531), sequence (Q01959 whole entry, looked up): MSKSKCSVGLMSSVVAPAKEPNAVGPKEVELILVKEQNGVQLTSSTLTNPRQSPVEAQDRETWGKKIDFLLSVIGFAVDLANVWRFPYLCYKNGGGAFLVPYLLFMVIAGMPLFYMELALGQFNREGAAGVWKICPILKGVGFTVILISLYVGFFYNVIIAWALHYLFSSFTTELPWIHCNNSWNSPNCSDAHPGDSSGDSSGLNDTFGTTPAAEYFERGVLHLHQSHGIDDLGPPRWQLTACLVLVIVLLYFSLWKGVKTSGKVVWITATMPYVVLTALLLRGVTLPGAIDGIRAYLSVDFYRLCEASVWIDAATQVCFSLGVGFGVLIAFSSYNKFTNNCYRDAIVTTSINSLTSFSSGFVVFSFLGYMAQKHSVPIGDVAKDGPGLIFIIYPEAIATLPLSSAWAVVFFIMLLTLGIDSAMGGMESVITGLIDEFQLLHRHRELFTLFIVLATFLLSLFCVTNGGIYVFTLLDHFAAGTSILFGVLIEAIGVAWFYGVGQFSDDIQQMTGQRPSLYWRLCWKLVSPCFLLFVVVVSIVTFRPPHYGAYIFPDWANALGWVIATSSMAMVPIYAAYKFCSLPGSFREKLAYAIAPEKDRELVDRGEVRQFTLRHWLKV
# Nuclear receptor subfamily 1 group I member 2 (Homo sapiens), sequence (O75469 whole entry, looked up): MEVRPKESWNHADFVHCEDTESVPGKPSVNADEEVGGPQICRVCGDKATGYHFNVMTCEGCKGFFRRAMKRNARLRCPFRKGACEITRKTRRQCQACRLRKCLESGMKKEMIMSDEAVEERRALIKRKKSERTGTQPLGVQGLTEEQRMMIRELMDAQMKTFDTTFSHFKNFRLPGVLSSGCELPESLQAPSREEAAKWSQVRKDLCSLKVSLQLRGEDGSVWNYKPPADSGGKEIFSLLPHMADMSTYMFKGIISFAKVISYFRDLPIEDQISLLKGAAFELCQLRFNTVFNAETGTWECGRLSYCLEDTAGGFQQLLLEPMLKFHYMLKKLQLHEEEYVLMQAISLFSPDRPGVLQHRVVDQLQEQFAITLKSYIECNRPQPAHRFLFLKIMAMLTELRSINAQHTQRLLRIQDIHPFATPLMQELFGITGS
smiles,measurement,setting,value
COc1ccc(C=O)cc1OC,outcome,[1],inactive
same,outcome,[2],inactive
Cn1sc(Cl)cc1=O,outcome,[1],inactive
same,outcome,[2],inactive
same,outcome,[3],inactive
same,outcome,[4],inactive
CC(=O)C=C(C)C,outcome,[5],inactive
CN(C)N=O,outcome,[2],inactive
same,outcome,[6],inactive
O=[N+]([O-])c1ccc(O)c([N+](=O)[O-])c1,outcome,[1],inactive
same,outcome,[7],inactive
same,outcome,[6],inactive
CC12CC1(C)C(=O)N(c1cc(Cl)cc(Cl)c1)C2=O (stereo not given),outcome,[2],inactive
same,outcome,[8],inactive
same,outcome,[7],inactive
CCC(C)(C)c1ccc(O)c(C(C)(C)CC)c1,outcome,[1],inactive
same,outcome,[2],inactive
same,outcome,[6],inactive
Oc1cccc2cccnc12,outcome,[2],inactive
same,AC50,[9],5.52 µM (active)
same,outcome,[8],inactive
CCCCCCCCSC(=O)Oc1cc(Cl)nnc1-c1ccccc1,outcome,[5],inactive
CCOP(=S)(OCC)SCSP(=S)(OCC)OCC,AC50,[1],9.13 µM (active)
same,AC50,[2],14.7 µM (active)
same,outcome,[8],inactive
same,AC50,[4],25 µM (active)
N#CCc1ccc(Cl)cc1,outcome,[10],inactive
C[C@]12CCC(=O)C[C@@H]1CC[C@@H]1[C@@H]2CC[C@]2(C)[C@@H](O)CC[C@@H]12,AC50,[2],6.23 µM (active) and 10.7 µM (active) and 5.44 µM (active)
same,outcome,[2],inactive
same,AC50,[10],0.366 µM (active)
same,outcome,[8],inactive
same,AC50,[11],5.71 µM (active)
COP(=O)(OC)O/C(=C\Cl)c1cc(Cl)c(Cl)cc1Cl,outcome,[5],inactive
same,AC50,[8],25 µM (active)
same,outcome,[6],inactive
C[C@]12CC[C@H](O)CC1=CC[C@@H]1[C@@H]2CC[C@]2(C)C(=O)CC[C@@H]12,AC50,[2],3.91 µM (active)
same,outcome,[8],inactive
O=C(O)C(F)(F)C(F)(F)C(F)(F)C(F)(F)C(F)(F)C(F)(F)F,outcome,[2],inactive
same,outcome,[5],inactive
same,outcome,[6],inactive
O=C(O)C(F)(F)C(F)(F)C(F)(F)C(F)(F)C(F)(F)C(F)(F)C(F)(F)C(F)(F)C(F)(F)C(F)(F)F,outcome,[2],inactive
same,AC50,[6],6.31 µM (active)
CCCCCCCCc1ccc(O)cc1,AC50,[2],12.2 µM (active)
same,outcome,[5],inactive
same,outcome,[6],inactive
Oc1ccc(-c2ccccc2)cc1,AC50,[2],12.7 µM (active)
same,outcome,[5],inactive
same,AC50,[10],43.2 µM (active)
same,AC50,[12],11.9 µM (active)
same,AC50,[4],10.7 µM (active)
O=c1[nH]c(=O)[nH]c(=O)[nH]1,outcome,[2],inactive
CCOP(=S)(OCC)Oc1nc(Cl)c(Cl)cc1Cl,AC50,[1],61.5 µM (active)
same,AC50,[2],58.9 µM (active)
same,outcome,[8],inactive
same,outcome,[6],inactive
CNC(=O)O/N=C/C(C)(C)S(C)=O (stereo not given),outcome,[1],inactive
same,outcome,[2],inactive
same,outcome,[6],inactive
C[C@H]1CCCC(=O)CCC/C=C/c2cc(O)cc(O)c2C(=O)O1,AC50,[1],0.24 µM (active)
same,AC50,[2],0.0845 µM (active)
same,AC50,[8],0.969 µM (active)
same,AC50,[6],2.15 µM (active)
[O-][Cl+2]([O-])O,outcome,[1],inactive
same,outcome,[8],inactive
CCC(=O)C(CC(C)N(C)C)(c1ccccc1)c1ccccc1 (stereo not given),outcome,[1],inactive
same,outcome,[2],inactive
same,AC50,[11],2.1 µM (active)
same,AC50,[13],11.3 µM (active)
same,AC50,[14],0.0639 µM (active)
CC(C)(c1ccc(OCC2CO2)cc1)c1ccc(OCC2CO2)cc1 (stereo not given),outcome,[2],inactive
same,outcome,[15],inactive
same,outcome,[3],inactive
same,outcome,[6],inactive
Cc1ccccc1C(=O)Nc1cccc(OC(C)C)c1,outcome,[1],inactive
same,AC50,[8],7.03 µM (active)
same,outcome,[6],inactive
COC(=O)c1sccc1S(=O)(=O)NC(=O)Nc1nc(C)nc(OC)n1,outcome,[1],inactive
same,outcome,[2],inactive
same,outcome,[6],inactive
O=C1C2(Cl)C3(Cl)C4(Cl)C(Cl)(Cl)C5(Cl)C3(Cl)C1(Cl)C5(Cl)C24Cl (stereo not given),outcome,[5],inactive
same,outcome,[9],inactive
same,AC50,[3],841 nM (active) and 992 nM (active) and 186 nM (active)
same,outcome,[8],inactive
same,outcome,[7],inactive
same,outcome,[6],inactive
CCN1CCC2(CC1)COc1cc3c(cc12)N(C(=O)c1ccc(-c2ccc(-c4nnc(C)o4)cc2C)cc1)CC3,outcome,[1],inactive
same,outcome,[2],inactive
same,outcome,[7],inactive
same,AC50,[11],3.01 µM (active)
same,AC50,[16],1.11 µM (active)
same,AC50,[12],7.47 µM (active)
same,outcome,[17],inactive
same,outcome,[13],inactive
same,AC50,[4],6.34 µM (active)
same,AC50,[14],7.6 µM (active)
C[C@@H]1C[C@@H]([C@H](O)CC2CC(=O)NC(=O)C2)C(=O)[C@@H](C)C1,outcome,[2],inactive
same,outcome,[8],inactive
C=CC#N,outcome,[1],inactive
same,outcome,[2],inactive
same,outcome,[8],inactive
same,outcome,[6],inactive
C=CCc1ccc(OC)cc1,outcome,[2],inactive
same,outcome,[5],inactive
ClC1(Cl)C2(Cl)C3(Cl)C4(Cl)C(Cl)(Cl)C5(Cl)C3(Cl)C1(Cl)C5(Cl)C24Cl (stereo not given),outcome,[18],inactive
CC(C)(OO)c1ccccc1,outcome,[3],inactive
N#CCCO,outcome,[7],inactive
CCN(CC)C(=O)Cl,outcome,[7],inactive
Nc1ccc(Cl)cc1C(=O)c1ccccc1,AC50,[12],6.19 µM (active)
Nc1ccc(-c2ccc(N)c(Cl)c2)cc1Cl,AC50,[12],3.73 µM (active)
O=[N+]([O-])c1ccc2c3c(cccc13)CC2,AC50,[14],18.2 µM (active)
